PubChem BioAssay (NCATS)
Results filed as inconclusive are left out. Activity calls are given as the source filed them. The call rests on the fitted dose curve; in most records, active means well fitted curve in the direction sought with a large enough effect; inconclusive means small, poorly fitted or top-dose-only effect, or another doubt; inactive means no such curve, though single readings can be large; an effect the other way counts as inactive or inconclusive.

Experiments:
[1] = Cellular Toxicity (caspase-3) Jurkat (AID 655);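 further: cells exposed to compound for 16 h at 37 °C before reading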
Outline: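 qHTS in human Jurkat T-cell leukemia line: 16 hr compound treatment at 37 °C, caspase-3/7 activity measured by Caspase-Glo luminescence. AC50 derived from Hill equation.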

[2] = Cellular Toxicity (caspase-3) HUV-EC-C (AID 656)
Outline: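 Concentration-dependent caspase 3/7 induction was assessed in HUV-EC-C cells exposed for 16 hours. Data scaled between DMSO and tamoxifen (100 uM) controls.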

[3] = Cellular Toxicity (caspase-3) SHSY5Y (AID 657)
Outline: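 Readout: caspase-cleaved peptide-aminoluciferin substrate driving luciferase light in SH-SY5Y neuroblastoma cells after 16 h treatment. Response normalized to DMSO and 10 uM staurosporine controls.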

[4] = Cellular Toxicity (caspase-3) BJ (AID 658); conditions: Potency: caspase-3 activation;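 further: 0% = DMSO basal and 100% = 10 µM staurosporine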
Outline: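 BJ human foreskin fibroblasts, 1000 cells/well, treated 16 hours at 37 °C in complete medium; caspase 3/7 activity by Caspase-Glo luminescence after 1 hr at room temperature. Normalized to DMSO and 10 uM staurosporine; AC50 from Hill fits.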

[5] = Cellular Toxicity (caspase-3) MRC-5 (AID 659);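 further: 0% = DMSO basal and 100% = 10 µM staurosporine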
Outline: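 MRC-5 human normal lung fibroblasts, 1500 cells/well, treated 16 h at 37 °C in complete medium. Caspase 3/7 measured by Caspase-Glo luminescence after 1 h at room temperature. Normalized to DMSO and 10 uM staurosporine; AC50 from Hill fit.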

[6] = Cellular Toxicity (caspase-3) Mesangial (AID 660);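 further: combined caspase 3 and 7 activity read by Caspase-Glo luminescence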
Outline: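 Concentration-response qHTS: compound-induced rise in caspase 3/7 luminescence in human mesangial cells after 16 h, normalized to DMSO and 100 uM tamoxifen controls.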

[7] = Cellular Toxicity (caspase-3) SK-N-SH (AID 661); conditions: SK-N-SH caspase-3 activation, qHTS; caspase-3 activation: at 91.7 µM (top of the series), DMSO as zero, staurosporine as full;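 further: 0% = DMSO basal and 100% = 10 µM staurosporine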
Outline: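 Caspase 3/7 activation is measured as a luminescence increase from aminoluciferin released by substrate cleavage in SK-N-SH cells after 16 hr compound treatment; values are AC50 from concentration-response curves.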

[8] = Cellular Toxicity (caspase-3) H-4-II-E (AID 663);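 further: cells exposed to compound for 16 hr before readout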
Outline: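 Rat hepatoma H-4-II-E cells (1500/well) plated 5 hr, then exposed to compound titrations for 16 hr at 37 °C. Caspase-Glo 3/7 luminescence read after 20 min at RT; data normalized to DMSO and 100 uM tamoxifen, AC50 from Hill fits.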

[9] = Cellular Toxicity (caspase-3) Hek293 (AID 664); conditions: HEK293 caspase-3 activation, DMSO = 0%, 100 µM tamoxifen = 100%; at 92.2 µM (top of the series);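 further: cells exposed to compound for 16 h at 37 °C before readout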
Outline: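 Activation of caspase-3/7 is measured as increased luminescence from cleaved peptide-aminoluciferin substrate in HEK293 cells treated 16 hours at 37 °C. AC50 values come from Hill-equation fits of concentration-response data.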

[10] = Cellular Toxicity (caspase-3) N2a (AID 665);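 further: compound exposure lasted 16 h at 37 °C before readout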
Outline: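 Plated mouse neuroblastoma N2a cells received titrated compounds for 16 h in complete medium. Caspase activity was then detected with a peptide-aminoluciferin luminescent reagent.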

[11] = Cellular Toxicity (caspase-3) NIH 3T3 (AID 666);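 further: caspase signal read after 16 h compound exposure; 0% = DMSO basal and 100% = 100 µM tamoxifen stimulation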
Outline: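 Concentration-response qHTS in NIH 3T3 mouse fibroblasts scores caspase-3/7 activation as rising luminescence after 16 hr compound exposure. Signals are scaled between DMSO-only and 100 uM tamoxifen.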

[12] = target: Cytochrome P450 3A4 (Homo sapiens) (UniProt P08684); assay: qHTS Assay for Inhibitors and Substrates of Cytochrome P450 3A4 (AID 884); further: on the % scale 0 is the no-effect control and ±100 the full control effect; nearly all actives have a fitted effect of over 50% in size
Sequence of Cytochrome P450 3A4 (Homo sapiens) (P08684 whole entry, looked up): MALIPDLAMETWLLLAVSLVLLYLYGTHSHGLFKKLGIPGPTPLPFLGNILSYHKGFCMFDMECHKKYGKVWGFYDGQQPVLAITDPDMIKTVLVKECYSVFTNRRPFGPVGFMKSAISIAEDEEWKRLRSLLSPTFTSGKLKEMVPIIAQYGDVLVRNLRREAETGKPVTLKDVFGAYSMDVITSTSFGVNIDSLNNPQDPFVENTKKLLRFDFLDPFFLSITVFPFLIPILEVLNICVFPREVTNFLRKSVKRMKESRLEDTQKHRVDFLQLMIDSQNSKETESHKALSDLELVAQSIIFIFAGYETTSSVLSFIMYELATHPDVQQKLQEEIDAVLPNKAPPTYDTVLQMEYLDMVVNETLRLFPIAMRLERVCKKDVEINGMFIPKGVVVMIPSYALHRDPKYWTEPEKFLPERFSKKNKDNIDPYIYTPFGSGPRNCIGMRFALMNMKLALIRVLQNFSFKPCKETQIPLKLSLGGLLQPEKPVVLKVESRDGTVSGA
Outline: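 20 nM human CYP3A4 with 25 uM Luciferin-PPXE (at KM) in 200 mM KPO4, preincubated 10 min with compound; NADPH regeneration started a 60 min RT reaction. Luciferin detected by luminescence, normalized to 57 uM ketoconazole as full inhibition.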

[13] = Cell Viability - LYMP2-001 (AID 921);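 further: cells exposed to compound for 24 h at 37 °C; 0% = DMSO only and full inhibition = tetraoctylammonium bromide control wells; nearly all actives have a fitted effect of over 70% in size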
Outline: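 A lymphoblastoid cell line of human origin was treated with library compounds across a concentration series for 24 hours, and viable cell number was estimated from ATP-driven luciferase light output. Hill modeling gave AC50.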

CCCCC
inactive: Potency [1] | outcome [2] | Potency [3] | Potency [4] | outcome [5] | outcome [6] | Potency [7] | outcome [8] | caspase-3 activation [9] 2.68% | outcome [10] | outcome [11] | Potency [12] | Potency [13]

ClC(Cl)Cl
inactive: Potency [1] | outcome [2] | Potency [3] | Potency [4] | outcome [5] | outcome [6] | Potency [7] | outcome [8] | caspase-3 activation [9] 0.0594% | outcome [10] | outcome [11] | Potency [12] | Potency [13]

O.O.O.O.O.O.O.O=S(=O)([O-])[O-].[Co+2]
inactive: Potency [1] | outcome [2] | Potency [3] | Potency [4] | outcome [5] | outcome [6] | Potency [7] | outcome [8] | caspase-3 activation [9] -1.13% | outcome [10] | outcome [11] | Potency [12]

CC(C)O
inactive: Potency [1] | outcome [2] | Potency [3] | Potency [4] | outcome [5] | outcome [6] | Potency [7] | outcome [8] | caspase-3 activation [9] 1.95% | outcome [10] | outcome [11] | Potency [12] | Potency [13]

CO/N=C(/C(=O)N[C@@H]1C(=O)N2C(C(=O)O)=C(COC(N)=O)CS[C@H]12)c1ccco1
inactive: Potency [1] | outcome [2] | Potency [3] | Potency [4] | outcome [5] | outcome [6] | Potency [7] | outcome [8] | caspase-3 activation [9] 0.731% | outcome [10] | outcome [11] | Potency [12] | Potency [13]
